Test results as given in PubChem BioAssay (Tox21).
Results filed as inconclusive are left out. The source made the active and inactive calls. Calls come from the whole dose curve; as a rule, active = well fitted curve in the direction sought with a large enough effect in the repeat runs; inconclusive = weak or mixed curves; inactive = no such curve, though single readings can be large; an effect the other way counts as inactive or inconclusive.

Assays:
[1] = A CellTox Green Cytotoxicity Assay to monitor cytotoxicity in HEK293 cells - 32 hour (AID 1224881); note: nearly all actives have a fitted effect of over 40% in size
Method in brief: (§1)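 Seeding of HEK293 cells together with cytotoxicity dye preceded a 5 h incubation at 37 C/5% CO2. Test compounds in DMSO were then added and fluorescence monitored across 40 h.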

[2] = A CellTox Green Cytotoxicity Assay to monitor cytotoxicity in HepG2 cells - 0 hour (AID 1224882); note: nearly all actives have a fitted effect of over 35% in size
Method in brief: (§2)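 Nonlytic assay: viable cells exclude the dye, so fluorescence scales with cell death. HepG2 at 600 cells/well, compounds added after 5 h, signal read across 40 h.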

[3] = A CellTox Green Cytotoxicity Assay to monitor cytotoxicity in HepG2 cells - 32 hour (AID 1224883); note: nearly all actives have a fitted effect of over 50% in size; note: potency is the fitted concentration of half-maximal effect
Method in brief: as §2

[4] = A CellTox Green Cytotoxicity Assay to monitor cytotoxicity in HEK293 cells - 8 hour (AID 1224884); note: nearly all actives have a fitted effect of over 35% in size; note: potency is the fitted concentration of half-maximal effect
Method in brief: as §1

[5] = qHTS RealTime-Glo MT Cell Viability Assay in HepG2 cells - 16 hour (AID 1224885); note: nearly all actives have a fitted effect of over 50% in size
Method in brief: (§3)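 Luminescence read-out: viable HepG2 cells reduce a prosubstrate to a NanoLuc substrate, giving a signal proportional to live cell number. Reads taken at 0, 8, 16, 24, 32 and 40 h of compound exposure at 37 C.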

[6] = qHTS RealTime-Glo MT Cell Viability Assay in HEK293 cells - 24 hour (AID 1224886); note: nearly all actives have a fitted effect of over 50% in size; note: potency is the fitted concentration of half-maximal effect
Method in brief: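 Nonlytic real-time viability readout: viable cells convert prosubstrate to NanoLuc substrate, giving luminescence proportional to live cell number. HEK293, 600 cells/well, compound added after 5 h, continuous culture at 37 C.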

[7] = qHTS RealTime-Glo MT Cell Viability Assay in HEK293 cells - 8 hour (AID 1224887); note: nearly all actives have a fitted effect of over 50% in size; note: potency is the fitted concentration of half-maximal effect
Method in brief: (§4)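 Tox21 screen in HEK293 using RealTime-Glo MT chemistry, with cells and reagent co-dispensed. Luminescence proportional to viable cell number was captured at intervals during 40 h compound exposure at 37 C.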

[8] = A CellTox Green Cytotoxicity Assay to monitor cytotoxicity in HEK293 cells - 16 hour (AID 1224888); note: nearly all actives have a fitted effect of over 35% in size; note: potency is the fitted concentration of half-maximal effect
Method in brief: as §1

[9] = qHTS RealTime-Glo MT Cell Viability Assay in HEK293 cells - 0 hour (AID 1224880); note: top concentration of the series differs between compounds; nearly all actives have a fitted effect of over 45% in size
Method in brief: as §4

[10] = qHTS RealTime-Glo MT Cell Viability Assay in HepG2 cells - 0 hour (AID 1224889); note: nearly all actives have a fitted effect of over 50% in size
Method in brief: as §3

Measured: Potency

CC1(C)S[C@@H]2[C@H](NC(=O)C(C(=O)O)c3ccccc3)C(=O)N2[C@H]1C(=O)O (stereo not given in full)
not listed: [9] | [10]
inactive: all other assays above

Cc1ccc(C(C)C)cc1O
not listed: [1] | [3] | [10]
inactive: all other assays above

OCC(CBr)(CBr)CBr
not listed: [9] | [10]
inactive: all other assays above

CC(C)(C)c1ccc(OC(=O)c2ccccc2O)cc1
not listed: [1]
inactive: all other assays above

CC(C)C(=O)OCC(C)(C)C(O)C(C)C (stereo not given)
not listed: [1] | [6]
inactive: all other assays above

COc1ccccc1N1CCN(CCCNc2cc(=O)n(C)c(=O)n2C)CC1
inactive: [9] | [2] | [3] | [4] | [8] | [10]

CC1=C(CC(=O)O)c2cc(F)ccc2/C1=C\c1ccc(S(C)(=O)=O)cc1
not listed: [1]
inactive: all other assays above

CCCc1c2oc(C(=O)O)cc(=O)c2cc2c(=O)cc(C(=O)O)n(CC)c12
inactive: [9] | [3] | [5] | [6] | [7] | [10]

CN(C)Cc1ccccc1
not listed: [1] | [5]
inactive: all other assays above

CC/C=C\CCOC(=O)CCCCC
inactive: [9] | [3] | [6] | [7] | [8]

CC(C)S
not listed: [1]
inactive: all other assays above

CCCCCCCCCCCCCCCCOP(=O)([O-])OCC[N+](C)(C)C
not listed: [1] | [3]
inactive: all other assays above

O=C(CC(=O)C(F)(F)F)c1ccccc1
not listed: [1]
inactive: all other assays above

CC1=C2[C@H](/C=C(\C)C(=O)O)CC[C@@H](C)[C@H]2CC1
active: [6] 36 µM | [7] 25.5 µM
inactive: [9] | [2] | [3] | [5]

ICCc1ccccc1
not listed: [1]
inactive: all other assays above

CCCCCCOc1ccc(N)cc1
active: [7] 19.5 µM
not listed: [1] | [3] | [6]
inactive: all other assays above

NNS(=O)(=O)c1ccc(Oc2ccc(S(=O)(=O)NN)cc2)cc1
not listed: [1]
inactive: all other assays above

N#CSCC(=O)O
not listed: [1]
inactive: all other assays above

O=C1CCC(C2CCCCC2)CC1
inactive: [9] | [5] | [10]
active: [3] 38.9 µM | [4] 43.6 µM | [8] 43.6 µM

CCCCCCCCc1ccc(S(=O)(=O)O)cc1
inactive: [9] | [2] | [4] | [5] | [6] | [7]

C=CCCCCCCCCO
not listed: [1] | [3] | [6]
inactive: all other assays above

CN1CCN(c2c(F)cc3c(=O)c(C(=O)O)cn(CCF)c3c2F)CC1
active: [8] 5.35 µM
inactive: [9] | [2] | [3] | [7] | [10]

COC(=O)C(C)O (stereo not given)
not listed: [9]
inactive: all other assays above

C=O
not listed: [1] | [6]
inactive: all other assays above

COC(=O)/C=C(/C)N
not listed: [1] | [8]
inactive: all other assays above

CN1[C@@H]2CC[C@H]1CC(OC(=O)c1c[nH]c3ccccc13)C2 (stereo not given in full)
inactive: [9] | [3] | [4] | [5] | [6] | [7]

Cc1ccc([N+](=O)[O-])cc1Cl
not listed: [1]
inactive: all other assays above
